# Measured values taken from PubChem BioAssay.
# Inconclusive results are not listed. Active and inactive are the calls of the source.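 How the source made its calls, unless noted: active means inhibition above 54%, about 3 SD of non-fluorescent compounds; inactive means the rest.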
# Key:
# [1] = yeast TOR pathway RPL19A-GFP modulators, primary screen, cell-based, S. cerevisiae, multiplex flow cytometry (AID 1862; in the data active means percent of DMSO control GFP below about 86%;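 further: lower values mimic rapamycin by blocking the RPL19A rise seen in DMSO cells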); conditions: S. cerevisiae RPL19A-GFP strain, flow cytometry fluorescence, 3 h; at 10 µM; stronger effect = lower value
# [2] = modulators of MEP2-GFP levels in yeast, primary screen, S. cerevisiae, multiplex flow cytometry (AID 1867;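 active means GFP response, as percent of the DMSO control, above the screen-wide mean plus 3 SD, about 139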;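 further: median GFP channel fluorescence of barcode-gated MEP2-GFP cells measured by flow cytometry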); conditions: S. cerevisiae MEP2-GFP strain, 3 h, at 10 µM, stronger effect = higher value, 100% means same as DMSO wells
# [3] = modulators of CIT2-GFP expression in yeast, primary screen, S. cerevisiae, GFP fusion, multiplex flow cytometry (AID 1870;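 active means percent response above a set limit, the screen-wide mean plus 3 SD, cut at about 130% in these data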;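 further: barcoded CIT2-GFP strain pooled with four other GFP strains with rapamycin as positive control; median GFP fluorescence per well over plate mean of DMSO wells so 100% = DMSO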); conditions: 3 h, at 10 µM, stronger effect = higher value
# [4] = modulators of LAP4-GFP expression in yeast, primary screen, S. cerevisiae, multiplex flow cytometry (AID 1873;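 active means GFP signal, as percent of the solvent control, above the screen mean plus 3 SD, about 149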); conditions: 3 h, at 10 µM, stronger effect = higher value
# [5] = modulators of AGP1-GFP expression in yeast TOR pathway, primary screen, cell-based, multiplex flow cytometry, S. cerevisiae (AID 1887;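 active means GFP signal above the screen-wide mean plus 3 SD, that is over about 124.5% of the solvent control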;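 further: AGP1-GFP fusion strain of S. cerevisiae within a five-strain barcoded multiplex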); conditions: 3 h, at 10 µM, stronger effect = higher value
# [6] = inhibitors of CD8+ T cell-vesicle binding, pilot screen, LFA-1/ICAM-1 modulator project, MLPCN validation set, flow cytometry (AID 2523;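 active means response below a set limit, under 55% cells CD8-positive and vesicle-bound, and CD8 cells' 90th-percentile brightness under 279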;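 on vesicle binding response: mean PE anti-B7-1 fluorescence of CD8+ cells relative to row control; 100% = QL9-loaded vesicles with DMSO vehicle in the same plate row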); conditions: 2C mouse CD8+ T cells, at 7 µM, stronger effect = lower value; double positive events: measured here: CD8+/vesicle+ event percentage
# [7] = target: Integrin beta-1 (Homo sapiens) + Integrin alpha-4 (Homo sapiens) (UniProt P13612+P05556); assay: inhibition of HUTS-21 binding to VLA-4, pilot screen, VLA-4 allosteric modulator project, U937 cells, HUTS-21 mAb, flow cytometry, validation set (AID 2674;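 active means inhibition above 50%, about 3 SD of the validation set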;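 further: antibody binding induced by the VLA-4 ligand LDV present at three times its Kd; 0% = LDV ligand with antibody and no compound and 100% = antibody without LDV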); conditions: HUTS-21 LIBS mAb binding, at 6.7 µM, stronger effect = higher value, binding induced by LDV ligand
# Chain of Integrin beta-1 (Homo sapiens) + Integrin alpha-4 (Homo sapiens) (P05556 whole entry, looked up): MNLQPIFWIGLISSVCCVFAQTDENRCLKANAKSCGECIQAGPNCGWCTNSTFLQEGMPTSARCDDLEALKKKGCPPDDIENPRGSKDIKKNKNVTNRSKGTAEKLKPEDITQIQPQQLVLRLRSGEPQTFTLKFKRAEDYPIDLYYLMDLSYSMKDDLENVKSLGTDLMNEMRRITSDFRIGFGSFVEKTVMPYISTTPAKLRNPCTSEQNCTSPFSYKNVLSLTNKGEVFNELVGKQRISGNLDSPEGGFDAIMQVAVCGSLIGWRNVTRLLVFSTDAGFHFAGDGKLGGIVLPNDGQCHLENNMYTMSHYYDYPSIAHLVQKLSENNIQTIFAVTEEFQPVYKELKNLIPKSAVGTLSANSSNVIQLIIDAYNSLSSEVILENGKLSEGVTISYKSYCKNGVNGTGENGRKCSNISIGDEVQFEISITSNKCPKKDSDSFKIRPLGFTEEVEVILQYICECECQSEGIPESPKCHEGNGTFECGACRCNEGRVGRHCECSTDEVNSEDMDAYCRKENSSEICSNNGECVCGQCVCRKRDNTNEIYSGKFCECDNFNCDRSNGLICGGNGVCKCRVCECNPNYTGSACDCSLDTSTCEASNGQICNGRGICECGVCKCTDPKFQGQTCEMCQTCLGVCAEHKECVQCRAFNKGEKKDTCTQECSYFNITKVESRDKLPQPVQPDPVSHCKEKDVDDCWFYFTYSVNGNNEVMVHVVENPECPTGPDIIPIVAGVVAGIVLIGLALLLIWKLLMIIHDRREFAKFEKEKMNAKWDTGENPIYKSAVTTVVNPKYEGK
# Chain of Integrin beta-1 (Homo sapiens) + Integrin alpha-4 (Homo sapiens) (P13612 whole entry, looked up): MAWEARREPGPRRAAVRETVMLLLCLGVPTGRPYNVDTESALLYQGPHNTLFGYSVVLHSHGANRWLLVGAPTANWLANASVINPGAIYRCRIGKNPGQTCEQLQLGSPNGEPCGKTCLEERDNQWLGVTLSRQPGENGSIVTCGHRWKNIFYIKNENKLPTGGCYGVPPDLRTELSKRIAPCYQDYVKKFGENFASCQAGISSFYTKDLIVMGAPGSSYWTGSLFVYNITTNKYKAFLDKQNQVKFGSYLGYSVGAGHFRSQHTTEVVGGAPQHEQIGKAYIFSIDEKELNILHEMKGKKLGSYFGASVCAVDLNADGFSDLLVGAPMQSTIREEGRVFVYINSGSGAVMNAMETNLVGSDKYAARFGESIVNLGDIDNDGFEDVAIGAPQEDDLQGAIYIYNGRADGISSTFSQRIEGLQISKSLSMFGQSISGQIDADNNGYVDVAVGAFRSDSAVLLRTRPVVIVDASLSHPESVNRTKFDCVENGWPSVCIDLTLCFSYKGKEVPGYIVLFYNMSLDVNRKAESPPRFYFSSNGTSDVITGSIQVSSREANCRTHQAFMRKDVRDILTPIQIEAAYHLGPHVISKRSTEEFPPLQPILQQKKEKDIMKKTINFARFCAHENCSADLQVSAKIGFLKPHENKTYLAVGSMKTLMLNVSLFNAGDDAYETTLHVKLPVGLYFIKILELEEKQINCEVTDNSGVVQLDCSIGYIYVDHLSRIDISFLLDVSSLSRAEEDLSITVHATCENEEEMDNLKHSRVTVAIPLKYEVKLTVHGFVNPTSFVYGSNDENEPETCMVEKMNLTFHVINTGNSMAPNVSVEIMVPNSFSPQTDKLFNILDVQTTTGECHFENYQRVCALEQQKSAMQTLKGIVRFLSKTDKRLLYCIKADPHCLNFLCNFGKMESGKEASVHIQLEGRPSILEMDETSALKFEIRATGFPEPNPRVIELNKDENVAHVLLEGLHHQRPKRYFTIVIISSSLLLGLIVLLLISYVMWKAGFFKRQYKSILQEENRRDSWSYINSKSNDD
# [8] = superoxide lowering in aged yeast cells, pilot screen, validation compound set (AID 2706;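 active means superoxide response below 65% of plate, a cut near 3 SD across the whole screen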;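 further: yeast exposed to compound for one week at 30 degrees C before staining; 100% = mean of all compound wells on the same plate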); conditions: S. cerevisiae aging, superoxide DHE fluorescence; at 10 µM; stronger effect = lower value
# [9] = target: Beta-adrenergic receptor kinase 1 (Homo sapiens) (UniProt P25098); assay: GRK2 binders displacing RNA aptamer, biochemical, validation, human GRK2, bead flow cytometry (AID 488806;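 active means aptamer binding inhibition above 30%, about 3 SD of noise from non-fluorescent compounds; inactive means inhibition at or below 30%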); conditions: bead-bound GRK2, FAM-aptamer displacement, at 10 µM, stronger effect = higher value
# Chain of Beta-adrenergic receptor kinase 1 (Homo sapiens) (P25098 whole entry, looked up): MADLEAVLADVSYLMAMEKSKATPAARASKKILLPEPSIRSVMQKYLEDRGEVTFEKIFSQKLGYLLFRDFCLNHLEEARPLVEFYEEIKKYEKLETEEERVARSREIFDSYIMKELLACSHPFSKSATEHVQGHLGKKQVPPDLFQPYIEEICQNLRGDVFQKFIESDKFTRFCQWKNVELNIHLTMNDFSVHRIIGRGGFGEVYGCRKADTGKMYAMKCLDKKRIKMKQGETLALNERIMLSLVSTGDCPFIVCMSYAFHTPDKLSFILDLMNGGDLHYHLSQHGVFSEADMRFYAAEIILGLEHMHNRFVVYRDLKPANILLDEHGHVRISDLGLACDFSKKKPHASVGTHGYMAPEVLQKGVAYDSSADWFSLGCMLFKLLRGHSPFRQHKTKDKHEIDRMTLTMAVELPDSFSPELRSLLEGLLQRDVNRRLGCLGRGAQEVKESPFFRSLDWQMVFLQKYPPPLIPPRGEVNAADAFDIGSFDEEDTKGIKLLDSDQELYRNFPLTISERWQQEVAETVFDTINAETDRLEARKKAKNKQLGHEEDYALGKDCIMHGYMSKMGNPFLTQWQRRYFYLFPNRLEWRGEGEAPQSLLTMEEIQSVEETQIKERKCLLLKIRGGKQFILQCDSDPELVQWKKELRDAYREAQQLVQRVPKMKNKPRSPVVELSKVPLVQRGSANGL
# [10] = target: Beta-2 adrenergic receptor (Homo sapiens) (UniProt P07550); assay: beta2AR agonists driving receptor internalization, pilot screen, cell-based, FAP fluorogen, flow cytometry, validation set (AID 504459;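 active means percent response above 42, roughly 3 SD of non-fluorescent test compounds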;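 further: agonist-driven loss of surface beta2AR via internalization measured by FAP dye flow cytometry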); conditions: Am2.2-beta2AR cells, FAP surface receptor flow cytometry; at 10 µM; stronger effect = higher value
# Chain of Beta-2 adrenergic receptor (Homo sapiens) (P07550 whole entry, looked up, the tested form may be a part): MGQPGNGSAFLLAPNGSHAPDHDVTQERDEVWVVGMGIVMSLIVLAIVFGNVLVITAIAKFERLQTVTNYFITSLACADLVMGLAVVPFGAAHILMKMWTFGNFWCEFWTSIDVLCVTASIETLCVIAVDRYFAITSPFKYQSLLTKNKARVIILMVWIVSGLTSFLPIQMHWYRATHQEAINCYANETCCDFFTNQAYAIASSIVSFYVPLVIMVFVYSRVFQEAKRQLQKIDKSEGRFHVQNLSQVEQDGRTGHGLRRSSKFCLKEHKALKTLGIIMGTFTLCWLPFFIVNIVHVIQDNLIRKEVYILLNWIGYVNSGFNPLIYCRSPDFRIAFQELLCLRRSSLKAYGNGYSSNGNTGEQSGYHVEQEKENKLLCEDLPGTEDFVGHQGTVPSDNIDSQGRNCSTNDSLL
# [11] = target: AP-2 complex subunit beta (Homo sapiens) (UniProt P63010); assay: inhibitors of arrestin peptide binding to AP2, pilot screen, biochemical, validation set, GST-AP2 beads, flow cytometry (AID 504541); conditions: FITC arrestin peptide, at 10 µM, stronger effect = higher value, AP2 beta2 appendage fragment, R879A mutant;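 further: AP2 carries R879A mutation and is captured from E. coli lysate; bead-bound FITC arrestin peptide fluorescence measuring arrestin peptide binding to AP2; 0% = DMSO wells and 100% = excess unlabeled arrestin peptide control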
# Chain of AP-2 complex subunit beta (Homo sapiens) (P63010 whole entry, looked up, the tested form may be a part, one chain of several): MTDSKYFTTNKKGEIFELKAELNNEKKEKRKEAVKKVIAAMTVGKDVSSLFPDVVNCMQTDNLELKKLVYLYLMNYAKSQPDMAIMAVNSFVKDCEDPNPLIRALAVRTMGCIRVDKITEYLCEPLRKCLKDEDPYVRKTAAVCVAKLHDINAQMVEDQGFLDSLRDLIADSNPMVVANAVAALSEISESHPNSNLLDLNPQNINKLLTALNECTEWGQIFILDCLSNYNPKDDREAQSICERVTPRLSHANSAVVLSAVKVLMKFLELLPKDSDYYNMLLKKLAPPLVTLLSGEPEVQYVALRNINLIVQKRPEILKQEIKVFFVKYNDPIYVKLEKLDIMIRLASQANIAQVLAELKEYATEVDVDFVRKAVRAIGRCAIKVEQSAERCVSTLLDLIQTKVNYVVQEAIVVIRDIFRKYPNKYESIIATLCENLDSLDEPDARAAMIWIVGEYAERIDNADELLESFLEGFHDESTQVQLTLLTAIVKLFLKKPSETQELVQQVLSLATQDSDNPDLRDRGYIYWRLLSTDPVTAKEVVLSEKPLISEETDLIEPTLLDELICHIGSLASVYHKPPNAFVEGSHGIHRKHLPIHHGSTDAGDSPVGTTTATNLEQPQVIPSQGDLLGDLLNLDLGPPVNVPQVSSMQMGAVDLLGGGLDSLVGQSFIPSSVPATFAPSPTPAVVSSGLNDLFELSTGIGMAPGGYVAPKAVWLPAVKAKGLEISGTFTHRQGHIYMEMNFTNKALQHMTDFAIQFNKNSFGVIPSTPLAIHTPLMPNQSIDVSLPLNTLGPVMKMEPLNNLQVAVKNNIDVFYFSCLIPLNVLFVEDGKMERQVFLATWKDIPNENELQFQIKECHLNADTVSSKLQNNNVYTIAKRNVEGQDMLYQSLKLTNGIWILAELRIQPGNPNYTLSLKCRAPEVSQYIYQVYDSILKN
# [12] = yeast V-ATPase proton transport modulators, S. cerevisiae, pHLuorin, HTS validation (AID 504600; in the data active means response above about 15%;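 further: plate controls were DMSO for no effect and reference compound for full effect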); conditions: S. cerevisiae pHLuorin cytosolic pH, at 10 µM, stronger effect = higher value
# [13] = system: anti-desmoglein-3 scFv antibody binding to human DSG3; assay: inhibitors of anti-DSG3 scFv binding to DSG3, pilot screen, biochemical, validation compound set, bead-based, flow cytometry (AID 588368;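 active means binding below the plate cutoff, the plate median minus 3 SD, with a reading above zero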;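 further: signal is the median channel fluorescence of bead-bound GFP antibody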); conditions: Protein G beads, DSG3-Fc, scFv-GFP binding, at 10 µM, stronger effect = lower value
# [14] = inhibitors of fungal efflux pumps CDR1, CDR2, MDR1, pilot screen, validation compound set, multiplex, phenotypic (AID 588506;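 active means efflux inhibition above 0.42, the validation set average plus 4 SD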;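 further: Nile Red retained in cells so higher fluorescence means more efflux inhibition; 0 = negative control wells and 1 = enniatin B 25 µM full block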); conditions: S. cerevisiae pump-expressing triplex, Nile Red efflux flow cytometry; at 10 µM; stronger effect = higher value; the pumps come from Candida albicans
# [15] = target: ATP-binding cassette sub-family B member 6 (Homo sapiens) (UniProt Q9NP58); assay: ABCB6 transporter inhibitors, pilot screen, K562-ABCB6 cells, flow cytometry, validation set (AID 588550;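 active means inhibition above the screen-wide mean plus 3 SD, about 51%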;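 further: 0% = DMSO wells and 100% = benzethonium chloride 70 µM positive control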); conditions: K562-ABCB6 porphyrin accumulation, 1 h, at 10 µM, stronger effect = higher value
# Chain of ATP-binding cassette sub-family B member 6 (Homo sapiens) (Q9NP58 whole entry, looked up): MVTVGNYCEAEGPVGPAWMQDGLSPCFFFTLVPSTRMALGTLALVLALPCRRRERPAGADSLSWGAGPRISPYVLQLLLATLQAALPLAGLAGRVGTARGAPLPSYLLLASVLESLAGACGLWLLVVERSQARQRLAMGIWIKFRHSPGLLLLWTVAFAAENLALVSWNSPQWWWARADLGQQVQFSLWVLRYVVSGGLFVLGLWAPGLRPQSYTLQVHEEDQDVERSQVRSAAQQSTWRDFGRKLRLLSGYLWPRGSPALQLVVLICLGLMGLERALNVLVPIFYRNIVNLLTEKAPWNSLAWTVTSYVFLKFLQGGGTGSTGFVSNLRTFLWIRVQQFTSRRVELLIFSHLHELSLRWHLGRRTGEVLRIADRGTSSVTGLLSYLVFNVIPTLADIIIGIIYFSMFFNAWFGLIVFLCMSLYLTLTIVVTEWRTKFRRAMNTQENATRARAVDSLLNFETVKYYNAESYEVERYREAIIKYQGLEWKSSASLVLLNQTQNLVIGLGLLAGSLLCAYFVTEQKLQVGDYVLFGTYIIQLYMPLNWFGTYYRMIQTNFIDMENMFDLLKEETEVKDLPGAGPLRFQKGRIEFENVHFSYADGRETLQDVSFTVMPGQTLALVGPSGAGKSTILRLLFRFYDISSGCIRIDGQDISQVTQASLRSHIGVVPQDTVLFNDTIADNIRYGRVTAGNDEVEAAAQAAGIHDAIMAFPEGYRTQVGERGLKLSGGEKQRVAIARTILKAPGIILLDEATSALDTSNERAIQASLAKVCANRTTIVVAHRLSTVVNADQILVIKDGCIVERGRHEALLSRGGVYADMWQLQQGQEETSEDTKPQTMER
# [16] = promoters of myeloid differentiation in arrested cells, primary screen, cell-based, GFP/MAC1 double positive, flow cytometry, validation set (AID 588685;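 active means differentiation response of at least 50%, scaled between solvent and reference control, from cells with both markers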;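 further: compound exposure lasts four days before antibody staining and flow analysis; 0% = DMSO wells and 100% = 5 µM fulvestrant positive control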); conditions: ER-HoxA9 marrow cells, stronger effect = higher value, normalized: vehicle 0, fulvestrant 100
SMILES,percent of DMSO control GFP [1],GFP response vs DMSO [2],percent response of DMSO control [3],GFP response vs DMSO [4],"GFP response, % of DMSO [5]",double positive events [6] [%],vesicle binding response [6],inhibition [7],superoxide response (% of plate) [8],aptamer binding inhibition [9],response [10],inhibition [11],response [12],binding (% of control) [13],efflux inhibition (fraction of control) [14],inhibition [15],differentiation response [16]
CC1(C#CC[N+]2(C)CCCCC2)CCC2C(O1)c1ccccc1OC2(C)C (centres undefined),103% (inactive),102% (inactive),107% (inactive),91.5% (inactive),106% (inactive),60.2,95.6% (inactive),-6.45% (inactive),101% (inactive),-11% (inactive),5.86% (inactive),-11.4% (inactive),2.59% (inactive),101% (inactive),0.07 (inactive),-6% (inactive),-10.4% (inactive)
S=C(NCc1ccccc1)NCc1cccc(CNC(=S)NCc2ccccc2)c1,105% (inactive),98.6% (inactive),93.8% (inactive),108% (inactive),120% (inactive),62.4,205% (inactive),9.1% (inactive),81.9% (inactive),-2% (inactive),-21.3% (inactive),2.64% (inactive),-2.61% (inactive),100% (inactive),0.33 (inactive),2% (inactive),1.91% (inactive)
Cc1ccnc(NS(=O)(=O)c2ccc(N)cc2)n1,102% (inactive),99.7% (inactive),106% (inactive),102% (inactive),111% (inactive),63.6,203% (inactive),19% (inactive),92.2% (inactive),-1% (inactive),5.51% (inactive),-0.12% (inactive),-1.12% (inactive),94% (inactive),-0.3 (inactive),-3% (inactive),1.28% (inactive)
CCOC(=O)C1NN=C(C(=O)c2ccccc2)C1c1ccc(Cl)cc1 (centres undefined),98.3% (inactive),96.6% (inactive),91.3% (inactive),93.7% (inactive),88.8% (inactive),58.1,192% (inactive),9.63% (inactive),106% (inactive),3% (inactive),3.04% (inactive),-2.22% (inactive),-0.54% (inactive),99% (inactive),-0.005 (inactive),9% (inactive),-6.03% (inactive)
O=C(O)C1CSC(c2ccc3c(c2)OCO3)N1 (centres undefined),93.9% (inactive),121% (inactive),101% (inactive),78.7% (inactive),90.3% (inactive),61.8,197% (inactive),-7.12% (inactive),86.1% (inactive),3% (inactive),-4.07% (inactive),-4.96% (inactive),0.02% (inactive),105% (inactive),-0.2 (inactive),9% (inactive),-4.91% (inactive)
NCCCC(N)(C(=O)O)C(F)F (centres undefined),93.5% (inactive),99.7% (inactive),98.6% (inactive),107% (inactive),112% (inactive),62.2,174% (inactive),5.61% (inactive),105% (inactive),3% (inactive),5.08% (inactive),13.1% (inactive),-10.9% (inactive),97.7% (inactive),-0.135 (inactive),-5% (inactive),-4.57% (inactive)
Cc1ccc2c(CC(=O)O)coc2c1,104% (inactive),94.1% (inactive),109% (inactive),73% (inactive),95.4% (inactive),61.6,132% (inactive),-0.45% (inactive),107% (inactive),13% (inactive),-1.64% (inactive),0.71% (inactive),-0.96% (inactive),95.5% (inactive),0.02 (inactive),13% (inactive),0.24% (inactive)
